# Results from PubChem BioAssay (NCATS).
# Several values for one entry are separate records, joined by “and”; a condition that tells them apart may be missing. Identical values can stand only once. Records with an inconclusive call do not appear. Entries that show only a call come without a potency. Activity calls are given as the source filed them. Calls come from the whole dose curve; as a rule, active = well fitted curve in the direction sought with a large enough effect; inconclusive = small, poorly fitted or top-dose-only effect, or another doubt; inactive = no such curve, though single readings can be large; an effect the other way counts as inactive or inconclusive.
# Tests used:
# [1] = Confirmatory screen NINDS Rhodamine qHTS for Zika virus inhibitors (AID 1347161); note: nearly all actives have a fitted effect of over 60% in size; note: potency is the fitted concentration of half-maximal effect
# In short: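 Aprotinin served as in-plate control. Conditions: 25 nM linked NS2B-NS3, pH 8.0 Tris buffer, titrated compounds, 15 min preincubation and 15 min reaction with 1.5 microM Rhod110 substrate at room temperature.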
# [2] = system: Zika virus NS2B-NS3 protease (linked); assay: 384 well plate NINDS AMC confirmatory qHTS for Zika virus inhibitors (AID 1347163); note: nearly all actives have a fitted effect of over 50% in size; note: potency is the fitted concentration of half-maximal effect
# In short: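 Fluorescence at 355/460 nm was read after 25 minutes of cleavage of 30 microM Ac-VKTGKR-AMC at room temperature, in the dark. Before substrate addition, compounds (up to 1 mM final) sat ~15 minutes with 5, 30 or 60 nM linked protease. Signals were normalized to no-enzyme and no-inhibitor wells.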
# [3] = system: Zika virus NS2B-NS3 protease (linked construct); assay: 384 well plate NINDS Rhodamine confirmatory qHTS for Zika virus inhibitors (AID 1347164); note: nearly all actives have a fitted effect of over 65% in size; note: potency is the fitted concentration of half-maximal effect
# In short: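 Compounds are incubated about 15 minutes with linked protease (5, 30 or 60 nM final). Rhodamine 110-tagged Ac-LKRR substrate (10 microM final) is added and fluorescence measured after 25 minutes.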
# [4] = Vero cells viability qHTS for Zika virus inhibitors (AID 1347167); note: potency is the fitted concentration of half-maximal effect
# In short: (§1)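 qHTS titration; 24-48 h compound exposure, 37 degrees C/5% CO2; DMEM, 4% FBS; CellTiter Glo ATP luminescence.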
# [5] = Tertiary RLuc qRT-PCR qHTS assay for Zika virus inhibitors (AID 1347169); note: nearly all actives have a fitted effect of over 55% in size; note: potency is the fitted concentration of half-maximal effect
# In short: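 Orthogonal cell-based infection assay using recombinant ZIKV-RLuc (Cambodian) in Vero cells; compound added prior to virus at MOI 1-2. Incubation lasts 48-72 hrs at 37 degrees C before live-cell Renilla substrate is added and luminescence measured.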
# [6] = qHTS to identify inhibitors of the type 1 interferon - major histocompatibility complex class I in skeletal muscle: primary screen against the NCATS Pharmaceutical Collection (AID 1347407);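 note: luminescence of HiBiT knocked into endogenous HLA-B as interferon-induced MHC class I level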
# Description: Assay Submitter (PI): Travis B. Kinder Ph.D. & James Inglese Ph.D.
# Assay Development and Screening Technology Laboratory (ADST)
# National Center for Advancing Translational Sciences (NCATS), Rockville, MD
# National Institute of Health (NIH), Bethesda, Maryland
# Idiopathic inflammatory myopathies, collectively referred to as myositis, are a group of rare autoimmune diseases characterized by skeletal muscle inflammation, weakness, and usually accompanied by systemic pathologies of the skin, lungs, or vasculature. Current immunosuppressive therapies and glucocorticoids are often not curative and are accompanied by harsh side effects, especially in children with juvenile myositis. We initiated a drug repurposing and development program to identify more targeted, less toxic therapeutics to treat myositis. Although its cause is not known, muscle from a subset of patients have an abundance of the inflammatory type 1 interferon (IFN) and a down-stream product major histocompatibility complex class I (MHC class I), which are both thought to contribute to damage and weakness. We conducted quantitative high throughput screening on 6,576 compounds (4,679 unique) through a series of cell-based assays to identify those that inhibit the IFN-stimulated expression of MHC class I in muscle precursor cells (myoblasts). The compound identification and evaluation strategy utilized a primary screen with reporter-tagged MHC class I in genome-engineered myoblasts, ATP content counter screen for viability, HLA-ABC immunofluorescence secondary screen, and HLA-B RT-qPCR tertiary screen.
# The primary screen utilized CRISPR/Cas9 genome-engineering of immortalized human myoblasts, C25cl48, where a pro-luminescent reporter HiBit was fused to the C-terminus of endogenous MHC class I allele HLA-B*08:01 (HLA-B HiBit myoblasts). […] After 24 hrs of treatment, cells were assayed by Nano-Glo HiBiT Lytic Detection System (Promega) and luminescence measured by a ViewLux 1430 Ultra HTS (Perkin Elmer). […]
# [7] = system: Zika virus NS2B-NS3 protease (linked construct); assay: Primary screen NINDS Rhodamine qHTS for Zika virus inhibitors (AID 1347160); note: nearly all actives have a fitted effect of over 55% in size; note: potency is the fitted concentration of half-maximal effect
# In short: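 Single-chain NS2B-NS3 protease, 25 nM, pH 8.0; compounds preincubated 15 min. Activity: Rhodamine110 release from 1.5 microM substrate over 15 min, room temperature, data fitted to 4-parameter Hill.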
# [8] = HepG2 cells viability qHTS for Zika virus inhibitors (AID 1347168); note: potency is the fitted concentration of half-maximal effect
# In short: as §1
# [9] = qHTS to identify inhibitors of the type 1 interferon - major histocompatibility complex class I in skeletal muscle: primary screen against the NCATS LOPAC collection (AID 1347405);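 note: lytic HiBiT luminescence reporting HLA-B protein level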
# In short: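 After 24 h at 37 C with compounds (7-point, 1:4.3 dilutions, 46 uM top final) plus 4 ng/ml IFN-beta, luminescence from lytic HiBiT detection was measured. HLA-B*08:01 in C25cl48 myoblasts carried an endogenous C-terminal HiBiT tag; medium lacked dexamethasone.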
# [10] = qHTS for inhibitors of adenylyl cyclases using a fission yeast platform: a pilot screen against the NCATS LOPAC library (AID 1347410)
# In short: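 Growth medium went into the plates first, then compounds were pinned (final up to 57 µM), then CHP2027 yeast were added. Plates were incubated overnight (18 h) at 30C in the dark, and GFP was measured by laser scanning cytometry.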
structure (smiles),measurement,setting,value
O=C(Nc1cc(C(F)(F)F)cc(C(F)(F)F)c1)c1cc(Cl)ccc1O,Potency,[1],7.84 µM (active)
same,Potency,[2],inactive
same,Potency,[3],35.5 µM (active)
same,Potency,[4],1.47 µM (active)
same,Potency,[5],0.415 µM (active)
Cc1nc2ccc(CN(C)c3ccc(C(=O)N[C@@H](CCC(=O)O)C(=O)O)s3)cc2c(=O)[nH]1,outcome,[6],inactive
CN1CCC(CNc2ccc3ncc(-c4cccc(OC(F)(F)F)c4)n3n2)CC1,Potency,[7],inactive
same,Potency,[1],inactive
same,Potency,[8],11.7 µM (active)
CNC(=O)c1ccc(N2C(=S)N(c3cnc(C#N)c(C(F)(F)F)c3)C(=O)C23CCC3)cc1F,Potency,[7],inactive
Cc1cc(Nc2ncnc3ccc(-c4ccc(CNCCS(C)(=O)=O)o4)cc23)ccc1Oc1ccn2ncnc2c1,Potency,[7],inactive
Cc1ccc(C(=O)Nc2cccc(C(F)(F)F)c2)cc1-c1ccc2nc(NCCN3CCOCC3)ncc2c1,Potency,[7],inactive
same,Potency,[1],inactive
same,Potency,[4],inactive
same,Potency,[8],8.27 µM (active)
Cc1cc(Nc2cc(N3CCN(C)CC3)nc(Sc3ccc(NC(=O)C4CC4)cc3)n2)n[nH]1,Potency,[7],inactive
N#Cc1c(O)c2c(-c3ccc(-c4ccccc4O)cc3)csc2[nH]c1=O,Potency,[1],2.2 µM (active) and 2.48 µM (active)
same,Potency,[2],8.91 µM (active)
same,Potency,[3],inactive
same,Potency,[4],inactive
same,Potency,[8],inactive
same,Potency,[5],inactive
O=C(O)Cn1nnc(-c2cc(N3CCC(Oc4cc(F)ccc4Br)CC3)no2)n1,Potency,[7],inactive
same,Potency,[1],35 µM (active)
same,Potency,[2],inactive
same,Potency,[3],79.4 µM (active)
same,Potency,[5],1.17 µM (active)
CCOC(=O)C1=C(C)NC2=C(C(=O)CC(C)(C)C2)C1c1ccc(-c2ccccc2)cc1 (stereo not drawn),Potency,[7],inactive
same,Potency,[1],inactive
same,Potency,[2],inactive
same,Potency,[3],inactive
same,Potency,[4],inactive
same,Potency,[8],inactive
Clc1ccc2ncc(-c3cccc(NC4CNC4)n3)n2c1,Potency,[7],inactive
CCn1cc(-c2ccnc3[nH]c(-c4cccc(CN(C)C)c4)cc23)c(-c2ccc(NC(=O)N(C)C)cc2)n1,Potency,[1],inactive
same,Potency,[4],inactive
CCCn1c(=O)c2[nH]c(-c3cnn(Cc4cccc(C(F)(F)F)c4)c3)nc2n(CC)c1=O,Potency,[7],inactive
C#Cc1cccc(Nc2ncnc3cc(OC)c(OCCCCCCC(=O)NO)cc23)c1,Potency,[7],inactive
Cc1ccc(CN2CCNCC2)cc1NC(=O)CNc1ccc(F)c(F)c1,Potency,[7],inactive
O=c1c2ccccc2nc2n1CCc1c-2[nH]c2ccccc12,Potency,[7],inactive
same,Potency,[1],62.2 µM (active)
same,Potency,[2],inactive
same,Potency,[3],56.2 µM (active)
same,Potency,[4],inactive
same,outcome,[9],inactive
same,outcome,[10],inactive
CCN1CCN(Cc2ccc(-c3cc4c(N[C@H](C)c5ccccc5)ncnc4[nH]3)cc2)CC1,Potency,[1],inactive
same,Potency,[4],53.7 µM (active)
same,Potency,[8],38 µM (active)
O=C(c1ccc(Nc2nccc(-c3cc4ccccc4s3)n2)cc1)N1CCC(N2CCCC2)CC1,Potency,[7],inactive
COc1cccc2c(NCc3ccccc3)nc(-n3c(N)nc4ccccc43)nc12,Potency,[7],inactive
COc1cc2c(cc1-c1c(C)noc1C)ncc1[nH]c(=O)n([C@H](C)c3ccccn3)c12,Potency,[1],inactive
same,Potency,[5],0.37 µM (active)
C[C@@]12O[C@@H](C[C@]1(O)CO)n1c3ccccc3c3c4c(c5c6ccccc6n2c5c31)CNC4=O,Potency,[2],inactive
same,Potency,[3],inactive
same,Potency,[4],inactive
same,Potency,[8],16.5 µM (active)
CC(=O)SC[C@@H](C)C(=O)N1CCC[C@H]1C(=O)N[C@@H](Cc1ccccc1)C(=O)O,outcome,[6],inactive
Cc1ccc(C(N)=O)cc1Nc1nccc(-c2cn(C(C)C)c3cnccc23)n1,Potency,[7],inactive
CC(C)(O)c1cc2nc(-c3cnc(N)nc3)nc(N3CCOCC3)c2s1,Potency,[7],inactive
O=C(O)C1(Cc2cccc(Nc3nccs3)n2)CCC(Oc2cccc(Cl)c2F)CC1 (stereo not drawn),Potency,[7],4.47 µM (active)
same,Potency,[1],3.5 µM (active)
same,Potency,[2],3.16 µM (active)
same,Potency,[3],14.1 µM (active)
same,Potency,[4],inactive
same,Potency,[8],inactive
CC(=O)Nc1sc2c(c1-c1nc3ccccc3s1)CNC2,Potency,[7],inactive
C=CC(=O)Nc1cccc(Oc2nc(Nc3ccc(N4CCN(C)CC4)cc3)ncc2Cl)c1,Potency,[7],inactive
CCS(=O)(=O)c1cccc(-c2cc(C(=O)NC3CCN(C)CC3)c(C)c3[nH]c4ncc(C)cc4c23)c1,Potency,[7],inactive
same,Potency,[1],inactive
same,Potency,[4],inactive
same,Potency,[8],20.8 µM (active)
CCc1c2c(nc3ccc(O)cc13)-c1cc3c(c(=O)n1C2)COC(=O)[C@]3(O)CC,Potency,[7],10 µM (active)
same,Potency,[1],inactive
same,Potency,[5],0.0658 µM (active)
COc1cc(-c2nn(C3CCC(N4CCN(C(C)=O)CC4)CC3)c3ncnc(N)c23)ccc1NC(=O)c1cc2ccccc2n1C (stereo not drawn),Potency,[7],inactive
NC1(Cc2ccc(Cl)cc2)CCN(c2ncnc3[nH]ccc23)CC1,Potency,[7],inactive
Cc1cc(CN2CCN(c3c(Br)cnc4nc(-c5ccc(N6CCN(C)CC6)cc5)[nH]c34)CC2)no1,Potency,[7],inactive
same,Potency,[1],inactive
same,Potency,[2],inactive
NCC(=O)Nc1ccc(-n2nc(C(F)(F)F)cc2-c2ccc3c(ccc4ccccc43)c2)cc1,Potency,[7],inactive
Cc1cc(N2CCOCC2)cc2[nH]c(-c3c(NC[C@@H](O)c4cccc(Cl)c4)cc[nH]c3=O)nc12,Potency,[7],inactive
same,Potency,[1],44 µM (active)
same,Potency,[2],inactive
same,Potency,[4],inactive
CCN(CC)CCCCNc1ncc2cc(-c3cc(OC)cc(OC)c3)c(NC(=O)NC(C)(C)C)nc2n1,Potency,[1],inactive
CC(C)c1ccccc1Cc1cc(C(=O)Nc2ccc(S(=O)(=O)c3ccccc3C(C)(C)C)cc2)c(O)c(O)c1O,Potency,[1],90.3 µM (active)
same,Potency,[2],2.24 µM (active)
same,Potency,[3],1.58 µM (active)
same,Potency,[4],inactive
same,Potency,[8],inactive
same,Potency,[5],inactive
Cc1c(C)n(Cc2ccc(-c3ccccc3C(=O)O)cc2)c2ccc(C(=O)N[C@@H](C)c3ccc([N+](=O)[O-])cc3)cc12,Potency,[1],3.12 µM (active)
same,Potency,[2],112 µM (active)
same,Potency,[3],22.4 µM (active)
same,Potency,[4],inactive
same,Potency,[8],inactive
COc1cc(C(=O)NS(=O)(=O)c2ccccc2C)ccc1Cc1cn(C)c2ccc(NC(=O)OC3CCCC3)cc12,Potency,[1],1.56 µM (active)
same,Potency,[2],141 µM (active)
same,Potency,[3],28.2 µM (active)
same,Potency,[4],inactive
same,Potency,[8],inactive
same,outcome,[6],inactive
